Measured values published in the supplement of paper PMC4166925.
± gives the standard deviation of the averaged measurements. Over roughly 33,000 sequences, “E-score (dimensionless, -0.5 to 0.5)” has its median near -0.049; the highest 2% begin near 0.37. The sample as a whole holds a higher share of the highest values than the screen did.

system: T1, PmTbr T-box DNA-binding domain (GST fusion); assay: PBM E-score of 8-mer (E-score (dimensionless, -0.5 to 0.5)); Tbr is Tbrain of the sea star Patiria miniata (Pm) or the sea urchin Strongylocentrotus purpuratus (Sp); higher = stronger binding preference; conditions: the construct has about 5 more residues each side
T1 sequence: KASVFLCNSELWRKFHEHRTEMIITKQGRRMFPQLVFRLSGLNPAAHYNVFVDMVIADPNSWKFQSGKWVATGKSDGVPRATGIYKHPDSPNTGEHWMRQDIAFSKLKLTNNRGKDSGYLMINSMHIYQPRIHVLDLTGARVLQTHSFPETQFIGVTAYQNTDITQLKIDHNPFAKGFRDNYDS
Protocol: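 Universal protein-binding microarray (Agilent AMADID 016060, 60-bp probes with a 35-bp variable region) incubated with 200 nM GST-fused Patiria miniata Tbr T-box DNA-binding domain (residues 272-466) in PBS pH 7.5. Scored for every ungapped 8-mer (given with its reverse complement) by the Universal PBM Analysis Suite as E-score (modified Wilcoxon-Mann-Whitney enrichment, range -0.5 to 0.5; >0.45 counts as bound) and Z-score of median probe intensity. Two replicate arrays (datasets 1 and 2).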

Point of comparison: AGGTGAGC, “PBM E-score of 8-mer” value 0.303 ± 0.042. Against it:
- CCACCTTC — within error, 0.31 ± 0.02
- ACACCTTC — higher, 0.479 ± 0.00068
- AGACCTTC — lower, -0.269 ± 0.022
- ACGTGAGA — within error, 0.349 ± 0.0086
- CGGTGAGA — lower, 0.236 ± 0.0071
- AGGTGAGA — higher, 0.486 ± 0.0024
- TAGTGATA — within error, 0.245 ± 0.035
- AGGTGAGG — higher, 0.428 ± 0.013
- AAGTGAGG — lower, 0.2407 ± 0.0011
- CAGTGAGA — lower, 0.181 ± 0.028
- AAGTGAGA — higher, 0.429 ± 0.0088
- AAGTGATA — within error, 0.37 ± 0.025
- ACGTGAGG — lower, 0.159 ± 0.04
- AAGTGATG — within error, 0.28 ± 0.0076
- GGGGTTGA — lower, -0.000915 ± 0.043
- CGATCTAG — lower, 0.025 ± 0.0082
- CTTAGCGA — lower, 0.184 ± 0.025
- AATCTTCA — lower, -0.068 ± 0.038
- CTCGAGGC — lower, -0.039 ± 0.098
- CAAACTGG — lower, 0.102 ± 0.039
- AAATCTAG — lower, -0.091 ± 0.019
- GCCTCACC — lower, 0.0769 ± 0.049
- GAGTGAGA — within error, 0.334 ± 0.017
- GGGGGTGA — within error, 0.2941 ± 0.0011
- GGGTGAGA — higher, 0.406 ± 0.009
- ACCATGGC — lower, -0.0471 ± 0.08
- CAGTTTAA — lower, -0.0321 ± 0.037
- TACCTGCA — lower, -0.174 ± 0.0055
- CACCTGCG — higher, 0.429 ± 0.019
- CACCTGCC — higher, 0.406 ± 0.021
- GACCTGCC — lower, 0.148 ± 0.0062
- CACCTGCA — higher, 0.4 ± 0.0099
- AACCTGCG — lower, 0.0979 ± 0.006
- GACCTGCA — lower, 0.0626 ± 0.036
- CACCTGGC — higher, 0.427 ± 0.007
- CACCTGGA — within error, 0.366 ± 0.025
- AACCTGCC — lower, -0.0169 ± 0.035
- AACCTGGC — lower, 0.195 ± 0.038
- CACCTGGG — within error, 0.361 ± 0.029
- AAGGCCGA — lower, -0.191 ± 0.09
- CCTTATGC — lower, -0.139 ± 0.041
- GCCATTAC — lower, -0.169 ± 0.06
- GGCCTGAC — lower, -0.103 ± 0.02
- CGTCCCAG — lower, -0.151 ± 0.0033
- CACACGTG — higher, 0.376 ± 0.019
- CACACGTA — higher, 0.357 ± 0.0053
- CGCACGTC — within error, 0.354 ± 0.02
- CACACGGC — lower, 0.0461 ± 0.026
- CACACAAA — lower, 0.0927 ± 0.064
- AACACGAG — lower, 0.132 ± 0.0066
- ACCACGTG — lower, 0.169 ± 0.053
- AACACGTG — higher, 0.38 ± 0.016
- CACACGTC — higher, 0.4359 ± 0.0027
- CAAGAGTG — lower, 0.154 ± 0.047
- CAACCGAG — lower, 0.0284 ± 0.0078
- GAAAATAA — lower, -0.0661 ± 0.086
- TAACACCA — higher, 0.451 ± 0.0075
- CAACACGA — lower, 0.161 ± 0.015
- TAACACTA — higher, 0.382 ± 0.0057
- GAACACCC — lower, 0.1762 ± 0.00083
- CAACACGC — lower, 0.229 ± 0.019
- GAACACCA — lower, 0.0994 ± 0.0056
- CAACACCA — higher, 0.392 ± 0.015
- CAACACTA — within error, 0.323 ± 0.04
- CAACACCC — higher, 0.444 ± 0.015
- CAACACCG — within error, 0.3 ± 0.013
- AAACACCA — within error, 0.268 ± 0.0077
- GAACACTA — lower, 0.051 ± 0.077
- CTGACTCC — lower, -0.143 ± 0.047
- CTGCCCTC — lower, -0.067 ± 0.048
- CACCCATC — lower, 0.201 ± 0.011
- GATATACC — lower, -0.114 ± 0.031
- CAAATTCG — lower, 0.0471 ± 0.029
- GCTCTAAC — lower, 0.0585 ± 0.0059
- AATTACCG — lower, 0.0948 ± 0.036
- ACATCACT — lower, 0.0297 ± 0.063
- ACACACCC — within error, 0.327 ± 0.015
- CCACACCC — higher, 0.395 ± 0.028
- CCACACCG — lower, 0.134 ± 0.063
- ACCTCTTG — lower, 0.138 ± 0.027
- TAAGTGGA — lower, -0.141 ± 0.0053
- AGTTACCC — lower, -0.0906 ± 0.018
- AGCGCGAT — within error, 0.291 ± 0.0076
- ATCGCGAA — within error, 0.335 ± 0.046
- ATCGCGAT — higher, 0.38 ± 0.014
- GGCGCGCA — lower, 0.0945 ± 0.0047
- GTCGCGAA — within error, 0.33 ± 0.02
- TTCGCGAA — higher, 0.3702 ± 0.0034
- AGCGCGAG — within error, 0.319 ± 0.011
- ATCGCGAG — lower, 0.249 ± 0.0038
- GACGCGAA — lower, 0.126 ± 0.066
- AGCGCGAA — higher, 0.392 ± 0.014
- CTCGCGAA — higher, 0.368 ± 0.0047
- GGCGCGAA — higher, 0.4607 ± 0.0017
- GCTAGCAA — lower, 0.144 ± 0.015
- ATATTGCC — lower, -0.106 ± 0.095
- CTTCTATC — lower, -0.198 ± 0.025
- ATCTGTGA — within error, 0.282 ± 0.0073
- GTCGCCAA — within error, 0.288 ± 0.038
- CGGTCAAA — lower, -0.18 ± 0.0046
- AACAGTGC — lower, 0.0577 ± 0.058
- ATTCTGAG — lower, -0.131 ± 0.012
- CCGGCTGC — lower, -0.125 ± 0.1
- TGCGCGAA — within error, 0.307 ± 0.017
- CGCGCGAC — within error, 0.291 ± 0.025
- GTCGCGAC — higher, 0.385 ± 0.0054
- CGCGCGAA — higher, 0.3963 ± 0.00041
- AGCGCGAC — lower, 0.242 ± 0.003
- GGCGCGAC — higher, 0.377 ± 0.025
- ATCGCGAC — within error, 0.26 ± 0.021
- CTCGCGAC — within error, 0.326 ± 0.0051
- CGCGCGAG — within error, 0.27 ± 0.023
- ATAGGGGG — lower, -0.0469 ± 0.086
- CATCAAAC — lower, -0.0906 ± 0.034
- AAGGGGCC — lower, -0.0989 ± 0.015
- GCATGTAA — lower, -0.124 ± 0.0041
- AACCTTCC — lower, -0.196 ± 0.038
- CACCTTCA — higher, 0.436 ± 0.0071
- CACCTTCC — higher, 0.4461 ± 0.0012
- GACCTTCA — lower, -0.0991 ± 0.0084
- AACCTTCA — lower, -0.149 ± 0.083
- CACCTTCG — higher, 0.431 ± 0.02
- AACCTTCG — lower, -0.135 ± 0.0027
- CCCCTTCG — lower, -0.126 ± 0.029
- GACCTTCC — lower, 0.0338 ± 0.01
- AGATCGTA — lower, 0.0776 ± 0.06
- ACTCCTCG — lower, 0.219 ± 0.032
- ACCTAAGT — lower, 0.0966 ± 0.0054
- TAGGTCGA — lower, -0.111 ± 0.085
- GGGCGCAA — lower, 0.0355 ± 0.036
- ACTTGGAA — lower, -0.1519 ± 0.00037
- CCTCCACA — lower, 0.233 ± 0.021
- CGCTTGAA — lower, -0.191 ± 0.056
- CCATTAAC — lower, 0.0966 ± 0.0036
- CCTGTTGA — lower, 0.091 ± 0.045
- CTCTTGAA — lower, -0.374 ± 0.012
- AGACAGAG — lower, -0.139 ± 0.052
- CTCACCAC — within error, 0.209 ± 0.054
- GTCACCCA — within error, 0.259 ± 0.056
- CTCACCGC — lower, 0.055 ± 0.076
- ATCACCTG — higher, 0.379 ± 0.019
- GTCACCTA — higher, 0.4173 ± 0.0026
- CTCACCTC — higher, 0.449 ± 0.009
- ATCACCTC — higher, 0.4197 ± 0.00045
- ATCACCAC — lower, 0.15 ± 0.0054
- ATCACCGG — lower, -0.319 ± 0.02
- GTCACCGA — lower, 0.127 ± 0.041
- ATCACCAG — lower, -0.0506 ± 0.043
- ATCACCCC — within error, 0.289 ± 0.028
- AAAGACTC — lower, -0.156 ± 0.018
- AAGGGGGG — lower, -0.444 ± 0.023
- CGCACTAG — lower, 0.167 ± 0.021
- ATGCTGCC — lower, -0.293 ± 0.037
- ACCCACGG — lower, -0.132 ± 0.022
- CATGCGAA — lower, 0.108 ± 0.046
- CTCACCGA — lower, 0.00965 ± 0.039
- CTCACCTA — higher, 0.4081 ± 0.0035
- ATCACCAA — lower, 0.17 ± 0.016
- CTTACCTA — lower, -0.153 ± 0.059
- ATCACCTA — higher, 0.392 ± 0.022
- ATCACCCA — within error, 0.276 ± 0.021
- CTAGCGTA — lower, 0.0249 ± 0.015
- ATGGTTAC — lower, -0.265 ± 0.029
- ATTGGCGA — lower, 0.156 ± 0.027
- CTTAGCAA — lower, 0.0581 ± 0.031
- CTTAGCAC — higher, 0.4 ± 0.0047
- CATAGCAC — within error, 0.306 ± 0.029
- ATTAGCAC — higher, 0.417 ± 0.016
- ATTAGCAG — lower, 0.129 ± 0.045
- ATTAGCAA — lower, 0.12 ± 0.092
- AGAAGGGC — lower, -0.11 ± 0.013
- CTTGCTCA — lower, 0.0359 ± 0.0032
- CTCGCACC — higher, 0.4721 ± 0.0042
- CTCGCACA — higher, 0.375 ± 0.0071
- ATCGCACG — within error, 0.34 ± 0.023
- CTCGCGCA — lower, 0.191 ± 0.024
